Assay [1] can be described thus: Tanguay_ZF_120hpf_OTIC_legacy: (Legacy) Oregon State University Tanguay Lab 120 Hour Post-fertilization zebrafish Assay for Otic Vesicle Malformation (AID 2283639). The method, boiled down:
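Binary scoring of otic vesicle defects at 120 hpf in zebrafish (Tropical 5D) held under static exposure at 28C, sealed and shaded, with final DMSO 0.64%. Embryos dying by 24 or 120 hpf excluded; fitted positively against DMSO.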

The nature of assay [2]: Tanguay_ZF_120hpf_PE_legacy: (Legacy) Oregon State University Tanguay Lab 120 Hour Post-fertilization zebrafish Assay for Pericardial Edema (AID 2283640).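 On AC50: potency for increased incidence of pericardial edema versus DMSO baseline.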 The method, boiled down: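 Embryos from wild-type 5D adults were staged, then dosed in 0.64% DMSO. They were kept sealed in the dark at 28C until 120 hpf. Pericardial edema was then recorded as present or absent.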
Assay [3] is described as follows: Tanguay_ZF_120hpf_BRAI_legacy: (Legacy) Oregon State University Tanguay Lab 120 Hour Post-fertilization zebrafish Assay for Brain Malformation (AID 2283641). The gist of the method: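 Wild-type 5D larvae, static waterborne exposure to 120 hpf, 28C, 0.64% v/v DMSO. Brightfield scoring of brain defects, binary; dead embryos excluded. Positive ctrl 5uM trimethyltin chloride.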

The nature of assay [4]: Tanguay_ZF_120hpf_PFIN_legacy: (Legacy) Oregon State University Tanguay Lab 120 Hour Post-fertilization zebrafish Assay for Pectoral Fin Malformation (AID 2283648).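 Further: each larva judged yes or no for fin defect by brightfield with dead larvae skipped.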 The gist of the method:
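Binary pectoral fin malformation call at 120 hpf by brightfield microscopy; 5D wild-type zebrafish, chorion removed at 4 hpf, one embryo per well from 6 hpf, static exposure at 28C; DMSO (0.64% final) as baseline.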

Assay [5] can be described thus: Tanguay_ZF_120hpf_PIG_legacy: (Legacy) Oregon State University Tanguay Lab 120 Hour Post-fertilization zebrafish Assay for Pigmentation Malformation (AID 2283650).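 Further: dechorionated Tropical 5D zebrafish embryos exposed singly from 6 to 120 hpf.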 The method, boiled down: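 Brightfield scoring of pigmentation malformation at 120 hpf, recorded as binary present/absent per larva. Exposure: dechorionated 5D wild-type embryos, one per well, static from 6 hpf at 28C, final DMSO 0.64% (vol/vol). Dead embryos not scored.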

A short description of assay [6]: Tanguay_ZF_120hpf_CIRC_legacy: (Legacy) Oregon State University Tanguay Lab 120 Hour Post-fertilization zebrafish Assay for Circulatory Malformation (AID 2283651). The gist of the method:
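Binary circulatory malformation call at 120 hpf by brightfield imaging of zebrafish larvae; chorion removed at 4 hpf, static exposure from 6 hpf in sealed dark plates at 28C, final DMSO 0.64%; non-mortality endpoints skipped if embryo died.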

Assay [7] in a line: Tanguay_ZF_120hpf_SOMI_legacy: (Legacy) Oregon State University Tanguay Lab 120 Hour Post-fertilization zebrafish Assay for Somite Malformation (AID 2283647). The method, boiled down:
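Read-out: presence or absence of somite malformation in 120 hpf larvae, gain-of-signal relative to DMSO baseline. Embryos lacked chorion (pronase, 4 hpf) and were exposed statically from 6 hpf at 28C; dead larvae not scored.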

Assay [8] is described as follows: Tanguay_ZF_120hpf_CFIN_legacy: (Legacy) Oregon State University Tanguay Lab 120 Hour Post-fertilization zebrafish Assay for Caudal Fin Malformation (AID 2283649). The method, boiled down:
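Binary presence or absence of caudal fin malformation at 120 hpf, read by brightfield microscopy, with DMSO as baseline. Larvae came from 5D wild-type embryos exposed statically from 6 hpf at 28C after pronase dechorionation.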

Read-out in assay [9]: solute carrier (SLC22A6), SLC22A6 (gene 9356)
In words: LTEA_HepaRG_SLC22A6: Life Technologies and Expression Analysis (LTEA) Assay for solute carrier (SLC22A6) using HepaRG (AID 2283653; active means hit-call score of the fitted dose curve at least 0.9, where 1 is the maximum; inactive means score below 0.9). The conditions noted are these: mRNA level, 48 h; actives raise or lower the signal. On the procedure:
LTEA_HepaRG is a cell based, multiplexed-readout assay that uses HepaRG, a human liver cell line, with measurements taken at 48 hours after chemical dosing on a 96-well plate.LTEA_HepaRG_SLC22A6 is one of 102 assay component(s) measured in the LTEA HepaRG cell culture assay. It is a marker of NR mediated transport.Data from the assay component LTEA_HepaRG_SLC22A6 was analyzed into 1 endpoint. This assay endpoint, LTEA_HepaRG_SLC22A6, was analyzed with bidirectional fitting relative to DMSO as the negative control and baseline of activity. Using a type of inducible reporter, measures of mRNA induction for gain or loss-of-signal activity can be used to understand regulation of transcription factor activity. To generalize the intended target to other relatable targets, this assay endpoint is annotated to the transporter intended target family, where the subfamily is organic anion transporter.
A total of 1060 chemcials from the ToxCast library were tested in eight-point concentration-response experiments. Cell culture and cytotoxicity assays were conducted at Thermo Fisher Scientific's Custom Services facility (Madison, WI). A single lot of human HepaRG cells (Thermo Fisher Scientific, Frederick, MD) was used for the cell culture experiments. 96-well format collagen type I coated plates of human HepaRG cells were prepared using established methods. Briefly, cryopreserved HepaRG cells were thawed, plated at a density of approximately 100,000 cells/well in HepaRG Thaw, Plate, and General Purpose media (HPRG770, Thermo Fisher Scientific), and incubated for 48 hours. 0.5% DMSO was selected as vehicle control to balance the requisite need of DMSO in HepaRG cultures to maintain differentiation (for example, baseline metabolism, proportions of hepatocytes vs. cholangiocytes), while enabling further hepatic receptor pathway activation (for example, PXR and CAR) in response to chemical exposure. 48 hours after plating, the culture medium was replaced with HepaRG Serum-Free Incudtion Media. Cells were exposed to each test chemical in duplicate and maintained in CO2 incubators for another 48 hours. Chemical plates were thawed to room temperature and 200x concentrations of treatment groups were prepared. 8-point conentration-reponse curves were made with the highest exposure at 100 uM, followed by half-log dilutions, all in 0.5% DMSO. Each test plate contained variouse controls, induction positive controls (1mM phenobarbital), cytotoxicity positive controls ([…] aflatoxin B1), vehicle controls (0.5% DMSO), and total lysis controls (0.5% DMSO). Cell morphology images were taken using an Essen IncuCyte FLR automated microscope, with six 96-well plates imaged in about 24 minutes. Images were captured and exported and JPEG files. Spent culture media was transfered to black-well plates for the LDH assay, and remaining media was sorted at -80 C for later use. Cells were treated with RLT buffer and frozen until shipped for gene expression analysis. Total RNA was isolated from the cell suspension in 75 uL of Buffer RLT (Qiagen, Germantown, MD 20874) by Quintiles/Expression Analysis (Durham, NC) using a custom isolation procedure. Total RNA from each plate well was transferred to a preamplification plate. Fluidigm's 96.96 Dynamic ArrayTM (Fluidigm, Amsterdam, the Netherlands) technology was used for gene expression analyses by quantitative reverse transcription polymerase chain reaction (qRT-PCR, performed by Quintiles/Expression Analysis, Durham, NC)89. Standard TaqManTM Assays (Applied Biosystems/ThermoFisher Scientific, Foster City, CA) were used to assess the expression of 93 genes selected based on their selectivity and sensitivity to important hepatic receptors known to be modulated by environmental chemicals; importance in human hepatocyte functionality; and hepatotoxicity. […]

The record followed here is PubChem BioAssay (EPA / NIEHS).

Inconclusive results are not listed. Calls of active or inactive are those of the source. How the source made its calls, unless noted: active means hit-call score of the fitted dose curve at least 0.9, where 1 is the maximum; inconclusive means response in the unintended direction; inactive means score below 0.9.

As to `c1cc(-c2ccncc2)ccn1`, the compound was called inactive in assay [1], in [2], in assay [3], in assay [4], in assay [5] and in assay [6].

As to `Cc1cccc(Nc2cc(Cl)nc(SCC(=O)O)n2)c1C`, the call in assay [1], in [2], in assay [3], in [4], in [5] and in [6] was inactive.

Turning to `CCCCCCCCCCCCCO`, the outcome in assay [1], in [3], in assay [7], in assay [4], in [5] and in assay [6] was inactive.

As a reminder, the AC50 is the concentration giving half of the maximal activity seen. Consider `C=CCOC(=O)c1ccccc1C(=O)OCC=C`, for which the result in assay [1], in assay [4], in assay [5] and in [6] was inactive. The concentration at half-maximal activity (AC50) in [2] is 46900 nM (active).

Consider `CCCCCCCCCCCCCCCCCC(=O)O`, for which the call in assay [1], in assay [2], in assay [3], in [4], in assay [8] and in assay [5] was inactive.

`CCCCCCCC=O`: the call in assay [1], in assay [2], in [3], in assay [4], in [5] and in assay [6] was inactive.

In the case of `O=C(O)Cc1ccccc1Nc1c(Cl)cccc1Cl`, the result in assay [1], in assay [2], in assay [3], in assay [4], in assay [8] and in assay [5] was inactive. Also, the result in assay [6] was inactive.

For the compound `Cc1ccc(C(C)C)c(O)c1`, the outcome in [1], in assay [2], in assay [4], in assay [5] and in [6] was inactive.

As for `CCCCN(CCCC)CCCC`, the compound was called inactive in assay [1], in [2], in assay [3], in assay [7], in [4] and in assay [8]. In addition, the compound was classed as inactive in assay [5], in assay [6] and in [9].

Regarding `O=C(O)CCCCC(=O)O`, the call in assay [1], in assay [2], in [3], in [4], in assay [8] and in [5] was inactive. Moreover, the result in assay [6] was inactive.

For `Nc1ccc2c(c1)C(=O)c1ccccc1C2=O`, the compound was called inactive in [1], in assay [3], in [4], in assay [8], in [5] and in [6].

Turning to `O=C(OCCCCCOC(=O)c1ccccc1)c1ccccc1`, the call in assay [1], in assay [2], in assay [3], in assay [7], in assay [4] and in assay [8] was inactive. Also, the call in [5] and in assay [6] was inactive.

Consider `CC(=O)OCCOCCOCCOC(C)=O`, for which the outcome in assay [1], in assay [2], in assay [3], in assay [4] and in assay [6] was inactive.

Take `CN[C@H]1CC[C@@H](c2ccc(Cl)c(Cl)c2)c2ccc(S(N)(=O)=O)cc21`: the compound was called inactive in [1], in assay [3], in assay [4], in [8], in assay [5] and in assay [6].

On to `Clc1cc(Cl)c(Cl)cc1Cl`, for which the outcome in assay [1], in assay [2], in assay [3], in assay [7], in [5] and in [6] was inactive.

Turning to `Cc1nc(C)nc(N2C[C@@H](C)N(c3ccnc([C@@H](C)O)n3)[C@@H](C)C2)n1`, the result in assay [1], in [2], in [3], in [4], in assay [8] and in assay [5] was inactive. Besides, the compound was classed as inactive in [6].

Regarding `CCOC(=O)CCC(=O)OCC`, the outcome in assay [1], in assay [2], in [3], in assay [4], in assay [5] and in assay [6] was inactive.

In the case of `Nc1ccccc1N`, the call in [1], in assay [4], in assay [8], in [5] and in assay [6] was inactive. For the same compound, in assay [2], the AC50 is 10500 nM (active).

Take `Cc1ccc2ncccc2c1`: the compound was classed as inactive in [1], in assay [2], in [3], in assay [7], in assay [4] and in assay [5]. In addition, the result in assay [6] was inactive.

Turning to `Cc1cc(NC(=O)C(=O)O)cc(C)c1Oc1ccc(O)c2c1CCC2`, the call in assay [1], in assay [2], in assay [8] and in [6] was inactive. In addition, the AC50 in [3] was 546 nM (active); in assay [4] it was 499 nM (active); in [5], 3.39 nM (active).
